PubChem BioAssay AID592 (National Center for Advancing Translational Sciences (NCATS), 2007)
“And” between values parts separate entries of the source, which are not always exact repeats. Identical values can stand only once. Screen size: about 59,000 compounds; fewer than 10 were called active. How the calls were made is not given here. Not all results are given here.

Assay: qHTS Assay for Spectroscopic Profiling in A647 Spectral Region
Conditions: Compound fluorescence, A647 channel (570/671 nm), Tris buffer; hits give high values
Excerpt: NIH Molecular Libraries Screening Centers Network [MLSCN] NIH Chemical Genomics Center [NCGC] […] Occasionally, the artifactual effect may originate from the compounds own spectral or other biophysical properties which generally tend to track its assay concentration. Pre-screening/profiling the library with respect to the compounds spectral properties should help one exclude false positives early on. While the most informative fluorescent profiling data set is obtained by performing a full excitation and emission scan of each well by using a monochromator-based plate reader, such an approach is practical only on a very limited scale as scanning each well requires long time. An alternative approach, applied here, is to perform plate reader scans using selected excitation and emission wavelength pairs to generate a multidimensional relational database that correlates compound concentration and the respective relative fluorescence intensity at a given wavelength set. A standard curve of Alexa 647 (A647) present on each plate as six-point concentration series, was used to compute a normalized fluorescence response, termed dye-equivalent concentration, for each compound at each concentration.
NCGC Assay Protocol Summary: Buffer: 100 mM Tris buffer, pH 8.0 Dye standard plate: The wells in columns 1 through 4 of a Kalypsys polypropylene 1536-well compound plate were filled with standard solutions of fluorophore corresponding to the spectral region of interest. Solutions of A647 were placed in the following wells: AC1, AD1: 3 mM, AC2, AD2: 300 uM, AC3, AD3: 30 uM, AC4, AD4: zero (DMSO), AE1, AF1: 3 uM, AE2, AF2: 900 nM, AE3, AF3: 300 nM, AE4, AF4: zero (DMSO). Assay Steps: Six uL of buffer were dispensed to 1536-well Greiner black plates. Compounds and dye standards (23 nL) were transferred via Kalypsys PinTool. The plates were incubated for 15 min at room temperature, and then read on ViewLux (Perkin-Elmer) High-throughput CCD imager using 570 nm and 671 nm excitation and emission filter set. Keywords: NIH Roadmap, MLSCN, MLI, MLSMR, qHTS, NCGC, A647, A-647, Fluorescent Profiling.

Max dye-equivalent concentration, inactive:
CCOc1cc(CO)ccc1OCC(=O)N1CCCCC1 5.6 nM
COC(=O)Nc1c(C)n(C)n(-c2ccccc2)c1=O 1 nM
CCN(CC)C(=O)C1CCC(C)(C(=O)O)C1(C)C (centres undefined) 5.6 nM
O=C(O)c1c(Br)c(Br)c(Br)c(Br)c1C1c2ccc(O)cc2Oc2cc(O)ccc21 1 nM
O=C(Nc1ccon1)c1cccc(Cl)c1 1 nM
Cc1cccc2cc(CN(Cc3ccc4c(c3)OCO4)Cc3nnnn3C3CCCC3)c(=O)[nH]c12 1 nM
COCCCn1c(CCC(=O)O)ccc1-c1ccc(F)cc1 26 nM
COCCn1nnnc1CN1CCC(NC(=O)Nc2cccc(OC)c2)CC1 41 nM
O=C(O)[C@@H](S)[C@H](S)C(=O)O 1.2 nM
COCCCNC(=O)CSc1nc2ccc(N3CCOCC3)cc2c(=O)n1CCc1ccccc1 19 nM
Cc1ccc(-c2noc(CSc3nnc(-c4ccccc4)n3C)n2)cc1 17 nM
COc1ccc(C2OC(=O)CC2C(=O)NC(C)C)cc1 (centres undefined) 2.6 nM
Cc1cc(Cl)c(S(=O)(=O)NCC2CCCO2)cc1OCC(N)=O (centres undefined) 1 nM
CC1(N2CCOCC2)CC2(O)C(=[N+]1[O-])CCc1nonc12 (centres undefined) 31 nM
Cc1ccc(C(=O)O)cc1S(=O)(=O)NCC1CCCO1 (centres undefined) 1 nM
O=C(c1ccncc1)N1CCC2(CCCN(C(c3ccccc3)c3ccccc3)C2)CC1 10 nM
C[C@@H]1CC[C@H]2[C@H](C)[C@H]3[C@H](C[C@H]4[C@@H]5CC=C6C[C@@H](O)CC[C@@]6(C)[C@@H]5C[C@@H](O)[C@]34C)N2C1 2.4 nM
Cn1nnnc1SCC(=O)N1CCN(C(c2ccccc2)c2ccccc2)CC1 1 nM
CCCC(C)n1[nH]c(=O)c2c(C)cc(C)nc21 (centres undefined) 16 nM
N#Cc1c2c(c(-c3ccccc3)[nH]c1=O)CCCC2 55 nM
Cc1ccccc1C(=O)Nc1cccc(-c2nnc(SCC(=O)O)n2C)c1 18 nM
O=C(Nc1ccccc1C(=O)N1CCOCC1)C1CCC(=O)N1C1CCCC1 (centres undefined) 14 nM
O=S(=O)(c1ccccc1)N(CC(O)CN1CCCCC1)c1ccccc1 (centres undefined) 1 nM
CCC(C)(C)n1nnnc1C(c1cccs1)N1CCN(Cc2ccccc2)CC1 (centres undefined) 35 nM
Cc1c(C(=O)Nc2ccccc2Cl)oc2ccc(S(=O)(=O)N3CCC4(CC3)OCCO4)cc12 45 nM
CCC(Oc1ccccc1)C(=O)NCc1cccnc1 (centres undefined) 1.3 nM
CC(C)OC(=O)c1sc2nc3c(cc2c1N)C(=O)CCC3 12 nM
Cn1cc(-c2nc3cncnc3n(-c3ccccc3)c2=O)c2ccccc21 1 nM
O=C(/C=N/O)Nc1ccccc1 1 nM
CCOC(=O)N1CCN(S(=O)(=O)c2ccc(C(=O)Nc3ccc(F)cc3F)cc2)CC1 29 nM
COc1ccccc1N1CCN(CCCCOc2ccc(F)cc2)CC1 1 nM
COc1ccc2nc(N3CCCC(O)C3)c(C#N)cc2c1 (centres undefined) 22 nM
CCCCN(CC)CCCNC(=O)CS(=O)(=O)Cc1nc(-c2cccc(OC)c2)oc1C 1 nM
COC(=O)c1ccccc1NC(=O)CN(Cc1ccccc1)S(C)(=O)=O 1 nM
COc1cccc(OC)c1OCCN1CCN(C(=O)c2ccco2)CC1 1 nM
Cc1cc(Cl)ccc1N1C(=O)CC(SCCC(=O)O)C1=O (centres undefined) 1 nM
COc1ccc(CC(=O)Nc2c3c(nn2-c2cccc(Cl)c2)CS(=O)C3)cc1 (centres undefined) 12 nM
Cc1c(C(=O)OCc2cc(=O)n3cc(Br)ccc3n2)oc2ccccc12 28 nM
CCOC(=O)N1CCN(C(=O)c2cn(C)c3ccc(S(=O)(=O)N4CCCC4)cc3c2=O)CC1 21 nM
Cc1cc(NC(=O)COc2ccc(Cl)cc2Cl)n(CCC#N)n1 18 nM
Cc1ccc(S(=O)(=O)NCc2cn3ccsc3n2)c(C)c1 18 nM
CCOc1cc(-c2nc3cc(C)ccn3c2NCC2CCCO2)ccc1O (centres undefined) 14 nM
CC(C)C(C(=O)NC1CCCCC1)N(CC1CCCO1)C(=O)CNS(=O)(=O)c1ccc(F)cc1 (centres undefined) 1 nM
COc1ccccc1N1CCN(c2nc3ccccc3n3nnnc23)CC1 42 nM
O=C(c1cccc(F)c1)N1CCC2(CC1)CCN(c1ccccc1)CC2 1.1 nM
COc1ccccc1CNCc1cccs1 25 nM
O=C(CN1C(=O)COc2ccccc21)NCCN1CCc2ccccc2C1 23 nM
CC(C)CCNC(=O)C(C)N(C(=O)Cn1nnc(-c2ccc(F)cc2)n1)C1CCCC1 (centres undefined) 1 nM
CN1CCN(S(=O)(=O)c2ccc(NC(=O)c3ccco3)cc2)CC1 3.8 nM
CCOC(=O)CSc1nc2sc3c(c2c(=O)[nH]1)CC(C)(C)OC3 2.2 nM
Cc1cc(=O)oc(C)c1C(=O)Nc1cnc2ccccc2c1 5.4 nM
CN(C)CCSc1nc(N)c2c3c(sc2n1)COC(C)(C)C3 6.7 nM
Cc1ccc(C(=O)CSc2nnc(Cn3nnc4ccccc43)n2C)cc1 15 nM
CCCc1cc(=O)n2[nH]c(SCc3ccccc3)nc2n1 28 nM
O=C(c1ccco1)N(Cc1nc2ccccc2c(=O)[nH]1)C1CCCC1 41 nM
COC(=O)[C@H](CCSC)NC(=O)Nc1ccc(OC)cc1 5.2 nM
CC[N+](C)(CC)CCC[n+]1c(-c2ccccc2)c2cc(N)ccc2c2ccc(N)cc21 1.7 nM
O=c1c(CCc2ccccc2)nc2cnc(N3CCNCC3)nc2n1Cc1cccs1 1 nM
O=C(OCC(=O)N1CCN(C(=O)c2ccco2)CC1)c1ccccc1Cc1ccccc1 7.2 nM
CCOc1ccccc1N=C1NC(=O)CS1 4.1 nM
CCOC(=O)C1CCN(C(c2cc3cc(C)cc(C)c3[nH]c2=O)c2nnnn2C2CCCCC2)CC1 (centres undefined) 1 nM
CCCSC1=C(C#N)C(c2ccccc2C)C(C(=O)OC)C(=O)N1 (centres undefined) 58 nM
COCC(C)n1c(SCc2ccc(C(=O)OC)o2)nc2ccccc2c1=O (centres undefined) 1.6 nM
COC(=O)c1ccc(C2CC(=O)Nc3cc(OC)c(OC)cc32)cc1 (centres undefined) 1 nM
CC(C)c1nc(N2CCOCC2)c(C#N)c2c1COC(C)(C)C2 69 nM
CCCC(=O)Nc1c(O)c2ccccc2[nH]c1=O 1 nM
C=C(C)CSc1nc(N)c2c3c(sc2n1)CCC3 1.9 nM
O=C(OC1CCOC1=O)c1ccc(-c2nc3ccccc3s2)s1 (centres undefined) 1 nM
CCCS(=O)(=O)C(=C1Nc2ccccc2N1)S(=O)(=O)CCC 1 nM
CSc1sc(C)cc1C1C(C#N)=C(N)N(c2cccnc2)C2=C1C(=O)CCC2 (centres undefined) 18 nM
CCN(CC)C(=O)N1CCN(C(=O)c2ccc(C)cn2)CC1 1 nM
CCC(CC)c1nnc(NS(=O)(=O)Cc2ccccc2)s1 5 nM
COC(=O)c1c(NC(=O)c2cccs2)sc2c1CCCC2 1 nM
CC1CCC(NC(=O)c2ccc(N3CCCC3=O)cc2)CC1 (centres undefined) 6 nM
CCCNC(=O)Nc1ccccc1C(=O)Nc1ccc(OC)cc1 1.2 nM
COc1ccccc1-n1nnnc1S(=O)(=O)Cc1ccc(Cl)cc1 37 nM
CCN1C(=O)/C(=C2/Sc3ccccc3N2CCCS(=O)(=O)O)SC1=S 1 nM
CCCCC(=O)Nc1ccc(C(=O)NCCCn2ccnc2)cc1 2.5 nM
CCOC(=O)CNC(=O)CSc1nnc(COc2ccc(Cl)cc2)n1CC 39 nM
N#C/C=C1\Sc2ccccc2C(=O)N1CC(=O)N1CCN(S(=O)(=O)c2ccccc2)CC1 1 nM
N#CC1=C(N)C(C#N)(C#N)[C@H](c2ccsc2)[C@H]2COCC=C12 25 nM
CC(C)C[C@H](NC(=O)[C@@H]1O[C@H]1C(=O)O)C(=O)NCCCCN=C(N)N 60 nM and 51 nM
Cc1ccc2[nH]c3c(c2c1)CN(C(=O)CN1CCN(c2ccccc2)CC1)CC3 12 nM
Cc1ccc(C(C(=O)NC2CCCC2)N(Cc2ccco2)C(=O)CCC(=O)Nc2ccccn2)cc1 (centres undefined) 23 nM
CC(=O)/C(C)=N\O 34 nM
COC(=O)c1cc(C(=O)OC)cc(N2C(=O)CC(N3CCN(c4ccccc4)CC3)C2=O)c1 (centres undefined) 14 nM
CC(=O)Nc1ccc(S(=O)(=O)Nc2nc3n(n2)C(c2ccccc2)CC(=O)N3)cc1 (centres undefined) 16 nM
N#Cc1c(N)sc2c1CCN(C(=O)OCc1ccccc1)C2 36 nM
O=S(=O)(c1cccc(S(=O)(=O)N2CCC(n3nnc4ccccc43)CC2)c1)N1CCCCC1 23 nM
